Ba/F3 V617F tox: reduce viability of Ba/F3 cells dependent on JAK2V617F; Ba/F3 EpoR-JAK2V617F viability, ATP luminescence; inhibition, % at 5.6 µM; actives 1.1% (n = 220,000); AID 1446;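 active = inhibition above the campaign mean plus 3 SD over all tested compounds, cut at about 24% in these data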;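 note: cytokine-independent growth of Ba/F3 cells driven by EpoR plus mutant JAK2; 0% = DMSO-treated cells and 100% = JAK inhibitor I control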
KLF5 inh: kruppel-like factor 5 inhibition. DLD-1 KLF5 promoter-luciferase reporter, luminescence. inhibition, % at 5 µM. actives 0.23% (n = 290,000). AID 1700;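 active = inhibition above a per-plate limit of that plate's mean compound inhibition plus 3 SD, cut at about 60% in these data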;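 note: 0% = DMSO wells and 100% = LY294002 at 200 µM; higher means less KLF5 promoter-driven luciferase light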
APP 5UTR inh: APP translation inhibition | SH-SY5Y APP 5'UTR-luciferase reporter, luminescence | inhibition, % at 2 µM | actives 0.82% (n = 190,000) | AID 1285;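 active = inhibition above a set limit, derived from the sample mean plus 3 SD, cut at about 45% in these data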
IEC-6 tox: IEC-6 cytotoxicity, counter-screen for KLF5 inhibitors | luminescence viability | inhibition, % at 5 µM | actives 0.78% (n = 290,000); in the data active = inhibition above about 22%;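 note: 0% = plate median of test compound wells and 100% = cytotoxic reference compound wells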
aSyn UTR inh: MLPCN primary screen, SNCA 5' untranslated region | actives 0.82% (n = 300,000) | alpha-synuclein 5'UTR reporter, inhibitor activity | inhibition, % (tested at 7.5 µM); in the data active = inhibition above about 60%;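 note: H4 neuroglioblastoma cells stably carrying SNCA 5'UTR luciferase fusion; 0% = DMSO wells and 100% = positive control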
BaF3 tox: counter-screen for JAK2V617F inhibitors: parental Ba/F3 viability inhibitors; CellTiter-Glo ATP luminescence; inhibition, % at 5.6 µM; actives 1.1% (n = 220,000); AID 1486;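 active = inhibition above a per-campaign cutoff, the mean inhibition of all tested compounds plus 3 SD, cut at about 27% in these data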;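 note: 0% = DMSO wells and 100% = JAK Inhibitor I control wells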
* = called active by the depositor; ? = inconclusive; · = no result given. An excerpt weighted towards active compounds, which were near 2.2% of everything screened.

SMILES	Ba/F3 V617F tox	KLF5 inh	APP 5UTR inh	IEC-6 tox	aSyn UTR inh	BaF3 tox
O=C(O)CCC(=O)Nc1ccc(C(=O)OC2CCCCC2)cc1	2	-19	17	4	49	5
COc1ccc(NC(=O)c2ccccn2)cc1	9	4	-80	3	75*	10
COc1ccc(Nc2oc(COc3ccc(OC)cc3)nc2C#N)cc1	-3	4	4	1	78*	-2
CCOc1cc(NC(=O)c2ccco2)c(OCC)cc1NC(=O)c1ccco1	·	6	·	-7	-9	·
Brc1ccc(-c2cn3nc4c(nc3n2)CCCC4)cc1	-2	-103	-186	8	93*	2
COc1ccc(-c2cc(C(F)F)n3ncc(C(=O)N4CCc5ccccc54)c3n2)cc1	-1	3	87*	0	?	5
COCCN(C(=O)CNC(=O)c1ccco1)C(C(=O)NC1CCCC1)c1cccc(OC)c1 (configuration not stated)	·	0	·	-2	-17	·
COc1ccc(-c2cnnc(N/N=C/c3ccc(-c4ccc([N+](=O)[O-])cc4)o3)n2)cc1	-1	-28	90*	0	·	5
CC(C)(C)Nc1nc(N2CCCC2)nc(N2CCCC2)n1	-2	-22	6	1	68*	1
CC(=O)NS(=O)(=O)c1ccc(NC(=O)c2cccc3ccccc23)cc1	·	·	·	·	15	·
Cn1ccsc1=NC(=O)c1cccc(C#N)c1	·	-37	·	-5	-86	·
Cc1[nH]c2ccccc2c1C(=O)C(=O)NC1CC1	·	-20	·	7	12	·
CC/C(=N/N=C(/CC)c1ccc(O)cc1)c1ccc(O)cc1	·	·	·	·	2	·
O=C(CNC(=O)C(c1ccccc1)c1ccccc1)N/N=C/c1cccnc1	1	-24	·	4	-6	2
CN1/C(=C\C(=S)Nc2ccccc2)C(C)(C)c2ccccc21	43*	-8	11	3	-53	46*
O=c1c2ccccc2[nH]c(=S)n1Cc1cccnc1	-2	6	56*	2	-17	1
O=C(NC1CCc2ccccc21)c1cc(COc2c(F)cccc2F)on1 (configuration not stated)	2	-24	·	8	3	3
CCC(Oc1ccccc1)C(=O)Nc1ccccn1 (configuration not stated)	-2	2	-35	-2	-46	89*
CCOC(=O)c1sc2c(c1C)c(=O)n(CCO)c(=O)n2Cc1ccccc1	·	-17	·	0	15	·
COc1cc(SC)ccc1C(=O)Nc1ncc(C)s1	1	5	-128	7	98*	-1
CC(=O)Nc1ccc(OCC(=O)NC(C)C(C)C)cc1 (configuration not stated)	0	-19	-22	4	-5	2
CCCC[n+]1ccn(-c2nc3ccccc3nc2[N-]S(=O)(=O)c2ccccc2)c1	-4	-6	5	-2	-15	0
COc1cc(C(C(=O)NCc2ccccc2)N(C(=O)c2snc(C(N)=O)c2N)C2CCCC2)cc(OC)c1OC (configuration not stated)	·	6	·	-1	20	·
O=C(COC(=O)c1nc(Cl)ccc1Cl)NCc1cccs1	·	·	·	·	8	·
S=c1sc2c(Cl)ncnc2n1-c1ccccc1	0	-26	65*	7	93*	0
SMILES	Ba/F3 V617F tox	KLF5 inh	APP 5UTR inh	IEC-6 tox	aSyn UTR inh	BaF3 tox
COCn1c(-c2ccc(OC)cc2)nc2ccccc21	2	-97	-118	4	-192	6
COc1ccc(C(=O)NNC(=S)NC(=O)/C=C/c2cccs2)cc1	-2	-31	34	-4	30	8
CCOc1cc(S(=O)(=O)NCCCN2CCOCC2)c(C)cc1C	·	-18	·	-2	11	·
O=C(Nc1cccc2ccccc12)C12CC3CC(C1)CC(n1cnc([N+](=O)[O-])n1)(C3)C2	-4	-20	2	0	73*	3
Cc1ccc(OCC(=O)N/N=C\c2cn(Cc3ccccc3)c3ccccc23)cc1C	-4	3	-20	-7	76*	2
COc1cc(C2SCC(=O)N2Cc2ccccc2)ccc1O (configuration not stated)	·	-28	·	2	-12	·
N/C(=N\NS(=O)(=O)c1ccccc1C(F)(F)F)c1ccccn1	-1	-16	·	-8	-2	-2
CC(C)CC(=O)NC(=S)NNC(=O)c1ccc(NC(=O)C2CCCCC2)cc1	-1	-6	19	-4	75*	7
O=C(O)c1cc(Nc2cc(Cl)c3nonc3c2[N+](=O)[O-])ccc1O	·	-19	·	-7	3	·
Cc1ccc2nc(NC(=O)C3CCN(S(=O)(=O)c4cc([N+](=O)[O-])ccc4Cl)CC3)sc2c1	37*	14	9	2	-5	38*
O=c1cc(-c2c(F)c(F)c(F)c(F)c2F)oc2c(F)c(F)c(F)c(F)c12	-2	-33	97*	0	-12	1
O=C(CSc1nc(-c2ccccc2)cc(=O)[nH]1)Nc1ccc(F)c(F)c1	·	-11	·	2	3	·
CN1CCN(S(=O)(=O)c2ccc(N3CCN(S(=O)(=O)/C=C/c4ccccc4)CC3)nc2)CC1	1	3	11	-1	0	47*
CN(CC1COc2ccccc2O1)C(=S)Nc1ccccc1 (configuration not stated)	2	-24	-8	1	-20	28*
Cn1ncc(Br)c1NC(=O)Nc1ccc(OC(F)(F)F)cc1	4	15	·	11	8	32*
Fc1cccc(NC(=S)NNc2c3ccccc3nc3ccccc23)c1	-3	-20	54*	8	-7	7
COc1ccccc1NC(=O)C1CCN(C(=O)NCc2ccccc2)CC1	·	-32	·	-7	25	·
Cc1ccc(NC(=S)N/N=C/c2c(Cl)cccc2Cl)c(C)c1	70*	18	95*	13	46	72*
COC(=O)C1=C(C)NC(C)=C(C(=O)OC)C1c1ccc2ccccc2n1	-3	-27	·	-4	3	1
CN1/C(=C\C(=O)c2cncc(Br)c2)C(C)(C)c2ccccc21	62*	-32	-1	-2	1	70*
CCOC(=O)CN1C(=O)C(=O)N(Cc2ccccc2F)C1=O	·	-27	·	-1	-4	·
CC(=O)NC(c1ccco1)c1ccc2cccnc2c1O (configuration not stated)	9	28	55*	18	77*	8
CC(=C/c1ccccc1)/C=N/NC(=O)c1ccc2nc[nH]c2c1	0	-17	18	-1	-56	9
CC(Oc1ccc(Cl)cc1Cl)c1nc(-c2ccc(NC(=O)c3ccncc3)cc2)no1 (configuration not stated)	1	-14	-8	1	-6	9
O=C(N/N=C/c1ccc(Br)s1)c1cccc([N+](=O)[O-])c1	-1	-22	44	0	70*	7
O=Cc1ccc(OC(=O)Cc2ccc(F)cc2)cc1	·	-3	·	-3	-10	·

Screening results deposited in PubChem by several laboratories.
